# SMN2 splice up – qHTS Assay for Enhancers of SMN2 Splice Variant Expression; HEK293 SMN2-luciferase splicing reporter, luminescence, 30-36 h; Potency, µM (titrated, usually from 46.1 µM), usual class: activators; 2.8% of 210,000 active; note: nearly all actives have a fitted effect of over 55% in size
#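 qHTS luciferase splicing reporter: luminescence rises when SMN2 exon 7 is included in transfected HEK293 cells. Compound exposure lasted 30-36 h at 37C, with 4.5 mM final sodium butyrate as control, followed by a ONE-Glo read.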
# FLuc modulator – qHTS profiling assay for firefly luciferase inhibitor/activator using purifed enzyme and Km concentrations of substrates (counterscreen for miR-21 project) | Potency, µM (doses to about 57.5 µM), hits mostly inhibitors | 6.9% of 360,000 active | purified FLuc, Km substrates, luminescence inhibition | AID 588342, 2011 | Luciferin 4-monooxygenase (Photinus pyralis), P08659; note: nearly all actives have a fitted effect of over 55% in size
#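 Purified P. pyralis luciferase, 10 nM final, with Km-level 10 uM D-luciferin and 10 uM ATP in 50 mM Tris acetate pH 7.5, 10 mM Mg acetate, 0.01% Tween-20, 0.05% BSA; 6-point qHTS titration about 60 µM downward; luminescence read.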
# ELG1 DNA repair – qHTS screen for small molecules that inhibit ELG1-dependent DNA repair in human embryonic kidney (HEK293T) cells expressing luciferase-tagged ELG1; HEK293T ELG1-luciferase reporter, luminescence, 16 h; DNA damage induced by 5-fluorouridine; Potency, µM (series often up to 46.1 µM), most hits filed as inhibitors; 2.3% of 330,000 active; AID 504467, 2011; note: nearly all actives have a fitted effect of over 55% in size
#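 Overnight (16 hr) co-exposure of 2,000 cells/well to 5-fluorouridine and compound at 37 °C preceded detection. Luciferase was quantified via ONE-Glo luminescence; loss of signal denotes inhibition.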
# ELG1 genotox – qHTS screen for small molecules that induce genotoxicity in human embryonic kidney (HEK293T) cells expressing luciferase-tagged ELG1. HEK293T ELG1-luciferase reporter, luminescence, 16 h. Potency, µM (titrated, usually from 46 µM), usual class: activators. 1.3% of 330,000 active. AID 504466, 2011; note: nearly all actives have a fitted effect of over 60% in size
#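 Quantitative HTS format in 1536-well plates. HEK293T ELG1-luciferase reporter cells receive test compound and are incubated 16 hr at 37 °C, 5% CO2; ONE-Glo added, 30 min room temperature, then luminescence read.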
# NPC1 promoter act – qHTS Assay for NPC1 Promoter Activators; 2.4% of 320,000 active; Potency, µM (series often up to 9.22 µM), usual class: activators; Huh7 NPC1 promoter luciferase reporter, 24 h; note: nearly all actives have a fitted effect of over 60% in size
#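 Huh7 cells stably carrying NPC1 promoter–luciferase, plated in Opti-MEM with 10% FBS for 2 h, were exposed to compound in DMSO for 24 h at 37 °C; luciferase reagent was added for 10 min and luminescence read.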
# Rab9 prom act – qHTS Assay for Rab9 Promoter Activators | 2.8% of 320,000 active | Potency, µM (highest dose often 9.22 µM), actives largely listed as activators | AID 485297, 2010 | Huh7 Rab9 promoter-luciferase reporter, luminescence, 24 h; note: nearly all actives have a fitted effect of over 60% in size
#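 Steps: seed 1500 Huh7 Rab9-luc cells per well, rest 2 h at 37 °C; add compound in DMSO; incubate 24 h; add luciferase reagent, 10 min ambient; read luminescence.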
# ELG1 FLuc counter – qHTS screen for small molecules that inhibit ELG1-dependent DNA repair: Hit Confirmation in Cell-Based Luciferin Assay; shares compounds with ELG1 DNA repair; cell-free firefly luciferase luminescence counter-screen, ViewLux; Potency, µM (doses to about 46.1 µM), most hits filed as inhibitors; 3% of 350 active; AID 624247, 2012
# ELG1 Luc conf – HTS assay for small molecules that inhibit ELG1-dependent DNA repair in human embryonic kidney (HEK293T) cells expressing luciferase-tagged ELG1: Hit Confirmation; shares compounds with ELG1 DNA repair; HEK293T ELG1-luciferase levels, luminescence; cells co-treated with 5-fluorouridine; Potency, µM (top dose mostly 46.1 µM), actives largely listed as inhibitors; 68% of 670 active; note: nearly all actives have a fitted effect of over 55% in size
# Target sequence (Q96QE3 whole entry, looked up): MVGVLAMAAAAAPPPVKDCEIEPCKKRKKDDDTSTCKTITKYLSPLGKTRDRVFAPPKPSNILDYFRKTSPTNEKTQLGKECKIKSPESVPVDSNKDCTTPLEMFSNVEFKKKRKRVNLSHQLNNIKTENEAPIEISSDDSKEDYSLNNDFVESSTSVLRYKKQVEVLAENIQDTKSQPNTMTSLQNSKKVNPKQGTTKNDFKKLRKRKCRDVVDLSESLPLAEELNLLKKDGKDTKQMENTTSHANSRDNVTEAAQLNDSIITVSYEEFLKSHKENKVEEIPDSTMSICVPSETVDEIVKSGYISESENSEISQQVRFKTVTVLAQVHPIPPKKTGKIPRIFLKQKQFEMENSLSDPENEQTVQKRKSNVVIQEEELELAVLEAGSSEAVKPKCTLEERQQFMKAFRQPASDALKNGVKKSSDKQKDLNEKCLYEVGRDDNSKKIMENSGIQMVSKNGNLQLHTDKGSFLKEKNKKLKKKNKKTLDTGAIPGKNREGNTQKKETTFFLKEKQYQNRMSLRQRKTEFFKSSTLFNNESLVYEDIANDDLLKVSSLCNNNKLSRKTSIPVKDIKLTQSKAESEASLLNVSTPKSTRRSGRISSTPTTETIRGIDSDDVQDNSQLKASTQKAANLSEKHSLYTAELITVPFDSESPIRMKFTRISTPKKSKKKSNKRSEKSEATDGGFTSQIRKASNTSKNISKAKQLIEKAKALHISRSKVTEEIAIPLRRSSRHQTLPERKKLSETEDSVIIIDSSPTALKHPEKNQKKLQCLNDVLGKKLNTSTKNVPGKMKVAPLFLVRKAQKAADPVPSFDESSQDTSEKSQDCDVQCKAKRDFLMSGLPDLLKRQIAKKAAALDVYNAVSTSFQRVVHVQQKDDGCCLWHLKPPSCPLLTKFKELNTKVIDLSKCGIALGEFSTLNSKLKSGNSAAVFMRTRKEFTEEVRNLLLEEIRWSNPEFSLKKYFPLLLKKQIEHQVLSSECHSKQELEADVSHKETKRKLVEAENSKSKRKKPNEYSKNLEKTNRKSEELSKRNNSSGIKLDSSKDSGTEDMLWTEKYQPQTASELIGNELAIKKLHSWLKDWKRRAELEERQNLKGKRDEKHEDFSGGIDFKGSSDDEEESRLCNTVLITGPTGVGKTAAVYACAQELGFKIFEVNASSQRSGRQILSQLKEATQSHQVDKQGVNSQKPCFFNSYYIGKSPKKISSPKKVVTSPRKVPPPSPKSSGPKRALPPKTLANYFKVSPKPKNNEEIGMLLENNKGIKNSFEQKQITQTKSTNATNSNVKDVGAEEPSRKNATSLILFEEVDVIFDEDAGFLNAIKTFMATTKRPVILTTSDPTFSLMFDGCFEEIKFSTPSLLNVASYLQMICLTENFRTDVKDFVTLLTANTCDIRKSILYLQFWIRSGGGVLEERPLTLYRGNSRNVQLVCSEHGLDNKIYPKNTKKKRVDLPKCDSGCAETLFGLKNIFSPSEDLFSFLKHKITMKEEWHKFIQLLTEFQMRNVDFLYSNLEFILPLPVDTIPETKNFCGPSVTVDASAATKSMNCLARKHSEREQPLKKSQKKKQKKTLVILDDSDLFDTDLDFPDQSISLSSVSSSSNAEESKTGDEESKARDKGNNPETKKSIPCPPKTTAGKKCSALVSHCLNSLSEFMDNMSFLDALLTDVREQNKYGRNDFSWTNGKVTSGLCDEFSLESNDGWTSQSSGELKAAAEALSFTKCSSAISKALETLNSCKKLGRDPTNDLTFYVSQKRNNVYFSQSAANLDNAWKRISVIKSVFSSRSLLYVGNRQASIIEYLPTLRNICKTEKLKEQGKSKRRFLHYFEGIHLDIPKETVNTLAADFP
# ELG1-Luc MMS – confirmation of human ELG1 repair inhibitors, MMS stimulated | shares compounds with ELG1 DNA repair | HEK293T luciferase-tagged ELG1 level, MMS stimulated | Potency, µM (series often up to 46.1 µM), hits mostly inhibitors | 53% of 670 active; note: nearly all actives have a fitted effect of over 60% in size
# ELG1 5FU viab – qHTS screen for small molecules that inhibit ELG1-dependent DNA repair: Hit Confirmation with 5FU Viability; shares compounds with ELG1 DNA repair; cell viability with 5-FU, ELG1-dependent repair; Potency, µM (top dose mostly 46.1 µM), most hits filed as cytotoxic; 670 tested, under 10 active;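 note: ELG1-luc HEK293T cells cotreated with 5-fluorouridine at 10 µM final; viability measured 16 h after compound addition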
# ELG1 MMS viab – qHTS screen for small molecules that inhibit ELG1-dependent DNA repair: Hit Confirmation with MMS Viability; shares compounds with ELG1 DNA repair; Cell viability with MMS, ELG1-dependent DNA repair; Potency, µM (highest dose often 46.1 µM), usual class: cytotoxic; 33% of 670 active; AID 624251, 2012;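 note: ELG1-luc HEK293T cells co-treated with 10 µM MMS; viability read 16 h after compound addition; nearly all actives have a fitted effect of over 60% in size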
# ELG1 unstim viab – qHTS screen for small molecules that inhibit ELG1-dependent DNA repair: Hit Confirmation with Unstimulated Viability Assay; shares compounds with ELG1 DNA repair; cell viability counter-screen, unstimulated, luminescence; Potency, µM (series often up to 45.9 µM), hits mostly cytotoxic; 8% of 900 active; AID 624252, 2012;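 note: compound exposure lasted 16 hours before reading; nearly all actives have a fitted effect of over 55% in size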
# FLuc biochem – qHTS screen for small molecules that inhibit ELG1-dependent DNA repair: Hit Confirmation in Biochemical Luciferin Assay | Potency, µM (doses to about 57.5 µM), usual class: inhibitors | 10% of 350 active | shares compounds with ELG1 DNA repair | purified firefly luciferase, luminescence counter-screen | AID 624253, 2012
# Numbers stand for hits; - = inactive; ? = inconclusive; . = not tested or not shown; [ ] = dose if it differs, or a comment. In the library only some 9.2% were active in any assay of this set; here they are far more common. Calls come from the whole dose curve; as a rule, active = well fitted curve in the direction sought with a large enough effect; inconclusive = small, poorly fitted or top-dose-only effect, or another doubt; inactive = no such curve, though single readings can be large; an effect the other way counts as inactive or inconclusive.
SMILES,SMN2 splice up,FLuc modulator,ELG1 DNA repair,ELG1 genotox,NPC1 promoter act,Rab9 prom act,ELG1 FLuc counter,ELG1 Luc conf,ELG1-Luc MMS,ELG1 5FU viab,ELG1 MMS viab,ELG1 unstim viab,FLuc biochem
CCc1ccc2c(c1)NC(c1ccc(C)cc1)=NC(c1cccs1)=N2,-,?,.,.,.,.,.,.,.,.,.,.,.
COc1ccc2c(c1)c(CC(=O)Nc1ccccc1OC)c(C)n2C(=O)c1ccc(Cl)cc1,-,-,-,-,-,-,-,9.97µM,?,?,?,-,-
COc1ccc(S(=O)(=O)N2CCOCC2)cc1NC(=O)c1ccccc1-c1ccc(C(F)(F)F)cc1,-,-,?,-,-,-,.,.,.,.,.,.,.
COc1ccc(/C=C/C(=O)Nc2ccc(S(=O)(=O)Nc3onc(C)c3C)cc2)cc1OC,.,-,-,-,-,-,.,.,.,.,.,.,.
O=[N+]([O-])c1cc(-c2ccc(/C=N/c3nc4ccccn4c3-c3ccco3)o2)ccc1Cl,-,?,?,?,-,?,.,.,.,.,.,.,.
COC(=O)Nc1nc2ccc(C(=O)c3cccs3)cc2[nH]1,-,.,.,.,?,-,.,.,.,.,.,-,.
c1nc(CCO[C@H]2CCCCO2)cc2cc3c(cc12)OCO3,.,.,?,?,.,.,-,.,.,.,.,-,0.651µM
CCOC(=O)c1cc2c(=O)n3ccccc3nc2n(Cc2ccco2)c1=NC(=O)c1cc(C)cc(C)c1,-,-,.,.,.,.,.,.,.,.,.,.,.
Cn1c([N+](=O)[O-])cnc1CN1CCN(CCO)CC1,-[9.22 µM],.,.,.,.,.,.,.,.,.,.,.,.
CC1CCc2nc(NC(=O)c3ccc(S(=O)(=O)N4CCCc5ccccc54)cc3)sc2C1 (stereo not given),.,-,2.91µM,-,-,-,.,?,2.5µM,-,2.81µM,?,.
Cc1ccc(-c2cc(C(=O)NCc3cccs3)no2)cc1,-,-,?,?,?,2µM,-,.,.,.,.,-,?
Cc1ccc(S(=O)(=O)NCc2ccncc2)c(C)c1C,.,-,-,-,-,-,-,-,0.997µM,-,1.12µM,?,-
COc1cc(C)c(Br)cc1S(=O)(=O)NCc1ccncc1,-,-,1.64µM,-,-,-,-,-,3.15µM,-,3.15µM,?,-
COc1ccc(CCN(Cc2cccs2)S(=O)(=O)c2ccc(S(=O)(=O)N3CCCCCC3)cc2)cc1OC,-,-,2.91µM,-,-,-,.,?,4.45µM,-,7.05µM,-,.
COc1ccc(-c2noc(CCCC(=O)NC3CCCC3)n2)cc1,.,?,4.61µM,-,-,-,.,?,5.6µM,-,7.05µM,?,.
COc1cnc(-c2ccccn2)nc1Sc1ccc(Cl)cc1,-,-,0.366µM,-,-,-,-,28.1µM,?,-,-,-,-
Cc1cn(C2OC(COC(=O)c3ccccc3)C(OC(=O)c3ccccc3)C2OC(=O)c2ccccc2)c(=O)[nH]c1=O (stereo not given),-,-,4.61µM,-,-,-,.,3.15µM,-,?,?,-,.
Cc1ccc(S(=O)(=O)N2CCCN(C)c3nc4ccccc4nc32)cc1,.,-,?,-,-,-,.,.,.,.,.,.,.
CCC(=O)N1CCc2cc(S(=O)(=O)NC(C(=O)NCCc3ccc(Cl)cc3)C(C)C)ccc21 (stereo not given),-,-,.,.,.,.,.,.,.,.,.,.,.
NC(=O)NOCc1cccc(Cl)c1,-,-,-,-,-,-,.,.,.,.,.,.,.
O=C(O)c1cc(C(=O)O)cc(-c2ccc(/C=c3/sc4nc5ccccc5n4c3=O)o2)c1,-,?,-,-,-,-,.,.,.,.,.,.,.
CCn1c(N2CCN(CC(=O)c3c[nH]c4ccccc34)CC2)nc2c1c(=O)[nH]c(=O)n2C,-,-,-,-,-,-,-,?,-,?,-,-,-
O=C(Nc1ccc(F)cc1)N(CCCN1CCOCC1)Cc1cc2cc3c(cc2[nH]c1=O)OCO3,-,-,-,-,-,-,-,?,-,-,-,?,-
c1ccc(-c2noc(CN3CCCC(OCc4ccccn4)C3)n2)cc1 (stereo not given),.,-,?,-,-,-,.,.,.,.,.,.,.
COc1ccc2c(c1)SCC/C2=C\CN1C(=O)CCC1=O,-,-,-,-,-,-,.,.,.,.,.,.,.
CCCn1c(N2CCN(CC(=O)c3c(C)n(C)c4ccccc34)CC2)nc2c1c(=O)[nH]c(=O)n2C,-,-,7.31µM,-,-,-,-,3.15µM,?,?,-,-,-
COc1ccc(NC(=O)Nc2cccc3c2O[C@H](CN(C)S(=O)(=O)c2ccccc2)[C@@H](C)CN([C@H](C)CO)C3=O)cc1,.,.,-,-,.,.,.,.,.,.,.,.,.
CC(=O)Nc1ccc(/C=C/c2sc3ccccc3[n+]2CCCCI)cc1,.,.,.,.,.,.,.,.,.,.,.,-,.
Cc1[nH]n(-c2nc(-c3ccc(Cl)cc3)cs2)c(=O)c1N=Nc1ccc(O)cc1,.,?,4.11µM,-,-,-,.,15.8µM,15.8µM,?,28.1µM,?,.

# Bioassay records (PubChem BioAssay)
